Results on 14 compounds are retold here after PubChem BioAssay (NCI).

Among the test systems are HCT-15 colon; HT29 colon; SNB-75 CNS; SNB-19 CNS; U251 CNS; PC-3 prostate; SK-MEL-5 melanoma; UACC-62 melanoma; LOX IMVI melanoma; SK-MEL-28 melanoma.
Common to all, as to experiment: NCI-60 one-dose screen, 48 h (100 = growth as untreated, 0 = no growth, -100 = all killed)
Common to all, as to settings: 10 µM

This is part of a sample that, as a whole, favours compounds with a hit. Of some 83,000 tested, about 20% had one in any assay.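 Step 1: grow cells in 96-well plates. Step 2: add test compound at a single concentration. Step 3: incubate 48 h. Step 4: record percent growth.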 Unmarked numbers belong to inactive results. Activity calls are given as the source filed them. The calls were made as follows: active = growth percent below 10; inactive = the rest.

`CCOc1ccccc1/C=N\N=C\c1ccccc1O`: the growth in the assay on HCT-15 colon was 100%; in the assay with HT29 colon, 101%; in the assay with SNB-75 CNS, 97.6%; in the assay on SNB-19 CNS it was 97.8%; in the assay with U251 CNS, 104%; in the assay with PC-3 prostate, 95.8%. In addition, the growth with SK-MEL-5 melanoma is 95.5%; with UACC-62 melanoma, 93%; with LOX IMVI melanoma it was 90.3%; with SK-MEL-28 melanoma, 112%.

As for `CC1(C)N=C(N)N=C(N)N1c1cccc(C#N)c1`, the growth is 33% with HCT-15 colon; 35.9% with HT29 colon; 77.4% in the assay with SNB-75 CNS; 66.8% in the assay with SNB-19 CNS; 28.5% with U251 CNS; 43.1% with PC-3 prostate. In addition, the growth with SK-MEL-5 melanoma is 52.4%; in the assay with UACC-62 melanoma it was 54.1%; in the assay on LOX IMVI melanoma, 21%; with SK-MEL-28 melanoma, 95%.

As for `CO[C@H]1CC(O[C@@H]2/C(C)=C/C[C@@H]3C[C@@H](C[C@]4(C=C[C@H](C)[C@@H](C5CCCCC5)O4)O3)OC(=O)[C@@H]3C=C(C)[C@@H](O)[C@H]4OC/C(=C\C=C\[C@@H]2C)[C@]43O)O[C@@H](C)C1O[C@H]1C[C@H](OC)[C@@H](O)[C@H](C)O1` (stereo not given in full), the growth was -79.2% (active) in the assay on HCT-15 colon; -71.9% (active) with HT29 colon; -66.8% (active) in the assay with SNB-75 CNS; -5.35% (active) with SNB-19 CNS; -91.2% (active) with U251 CNS; -59.6% (active) in the assay with PC-3 prostate. Also, the growth is -97.8% (active) in the assay with SK-MEL-5 melanoma, -78.1% (active) in the assay on UACC-62 melanoma, -97.3% (active) in the assay with LOX IMVI melanoma and -64.6% (active) with SK-MEL-28 melanoma.

Regarding `Cc1ccc(Cl)cc1NC(=O)CCl`, the growth with HCT-15 colon was 67.2%; in the assay with HT29 colon it was 82.9%; in the assay on SNB-75 CNS it was 85.6%; in the assay with SNB-19 CNS, 82.2%; with U251 CNS it was 67.5%; with PC-3 prostate, 81.2%. For the same compound, the growth in the assay on SK-MEL-5 melanoma was 58.1%; in the assay with UACC-62 melanoma, 66.3%; with LOX IMVI melanoma it was 42.2%; in the assay with SK-MEL-28 melanoma, 98.5%.

Consider `COc1cc(-c2nn(-c3cccc(NC(=O)CCN4CCN(c5ccccc5)CC4)c3)cc2-c2ccncc2)ccc1Cl`, for which the growth is 20.8% with HCT-15 colon; 4.96% (active) with HT29 colon; 36.8% in the assay on SNB-75 CNS; 35.9% in the assay with SNB-19 CNS; 17.2% in the assay with U251 CNS; 22% in the assay with PC-3 prostate. The growth with SK-MEL-5 melanoma was 22%; in the assay on UACC-62 melanoma it was 26.6%; with LOX IMVI melanoma, 6.98% (active); in the assay on SK-MEL-28 melanoma, 28.9%.

As to `O=C(CSc1nnc(-c2cccnc2SCc2ccccc2)o1)Nc1nc(Cl)cc(Cl)n1`, the growth with HCT-15 colon was 106%; in the assay on HT29 colon it was 110%; in the assay on SNB-75 CNS it was 85.7%; in the assay with SNB-19 CNS, 106%; in the assay with U251 CNS it was 106%; in the assay with PC-3 prostate, 94.5%. The growth in the assay on SK-MEL-5 melanoma is 101%; in the assay on UACC-62 melanoma, 101%; in the assay on LOX IMVI melanoma, 94.9%; with SK-MEL-28 melanoma, 113%.

Regarding `O=C(Nc1ccc2c(O)cc(S(=O)(=O)O)cc2c1)c1ccc([N+](=O)[O-])cc1`, the growth with HCT-15 colon is 99.3%; in the assay with HT29 colon, 95.3%; in the assay on SNB-75 CNS, 99.6%; in the assay with SNB-19 CNS, 95.8%; in the assay with U251 CNS it was 84%; with PC-3 prostate it was 83.1%. The growth is 94.8% in the assay with SK-MEL-5 melanoma, 101% in the assay on UACC-62 melanoma, 95.1% in the assay on LOX IMVI melanoma and 102% with SK-MEL-28 melanoma.

Regarding `CN1CCN(CCCn2c(=O)c3sc4ncccc4c3n3nnc(-c4ccccc4)c23)CC1`, the growth in the assay with HCT-15 colon is 7.72% (active); with HT29 colon it was -54.1% (active); in the assay with SNB-75 CNS, -24.7% (active); in the assay with SNB-19 CNS, 23.3%; in the assay on U251 CNS, -81.8% (active); in the assay on PC-3 prostate, 46.5%. Also, the growth in the assay on SK-MEL-5 melanoma is -96.3% (active); in the assay on UACC-62 melanoma it was -88% (active); with LOX IMVI melanoma it was -90.8% (active); in the assay on SK-MEL-28 melanoma, -92.6% (active).

With `COc1ccc(C(=O)COc2cccc(/C=C3\Cc4ccccc4C3=O)c2)cc1`, the growth in the assay on HCT-15 colon is 85.6%; with HT29 colon, 82.1%; in the assay with SNB-75 CNS it was 46.8%; in the assay on SNB-19 CNS it was 90.8%; with U251 CNS, 82.6%; with PC-3 prostate, 82%. In addition, the growth in the assay on SK-MEL-5 melanoma is 67.3%; with UACC-62 melanoma it was 61.3%; with LOX IMVI melanoma, 90.3%; in the assay with SK-MEL-28 melanoma, 103%.

As for `O=C(CCCSc1nc(-c2ccc(Cl)cc2)cc(-c2ccc(Cl)cc2)n1)NO`, the growth with HCT-15 colon was 17.6%; with HT29 colon, 23.2%; with SNB-75 CNS, 13.7%; with SNB-19 CNS, 17.7%; with U251 CNS, 17.2%; with PC-3 prostate, 21%. The growth is -31.7% (active) in the assay with SK-MEL-5 melanoma, -10.7% (active) in the assay on UACC-62 melanoma, -2.15% (active) with LOX IMVI melanoma and 25% with SK-MEL-28 melanoma.

Regarding `COc1cc(C(=O)N2CCN(c3cc4c(cc3F)c(=O)c(C(=O)NO)cn4C3CC3)CC2)cc(OC)c1OC`, the growth was 106% in the assay with HCT-15 colon; 105% in the assay with HT29 colon; 96.3% with SNB-75 CNS; 100% in the assay with SNB-19 CNS; 98.1% in the assay with U251 CNS; 93.6% in the assay with PC-3 prostate. For the same compound, the growth was 101% with SK-MEL-5 melanoma, 95% with UACC-62 melanoma, 94.1% with LOX IMVI melanoma and 108% in the assay on SK-MEL-28 melanoma.

With `OCCn1cccn1`, the growth with HCT-15 colon was 98.6%; in the assay with HT29 colon it was 104%; with SNB-75 CNS, 109%; in the assay with SNB-19 CNS, 113%; with U251 CNS it was 101%; in the assay with PC-3 prostate it was 100%. The growth with SK-MEL-5 melanoma is 99%; with UACC-62 melanoma, 114%; with LOX IMVI melanoma it was 96.3%; in the assay on SK-MEL-28 melanoma, 117%.

`O=C(CCNC(=O)c1nc(-c2ccccc2)n(-c2ccc(Cl)cc2)n1)NO`: the growth in the assay on HCT-15 colon is 104%; in the assay on HT29 colon, 89.8%; in the assay on SNB-75 CNS, 99.1%; in the assay on SNB-19 CNS it was 102%; in the assay on U251 CNS it was 96.1%; in the assay on PC-3 prostate it was 89.6%. The growth was 103% with SK-MEL-5 melanoma, 100% with UACC-62 melanoma, 98.5% in the assay on LOX IMVI melanoma and 101% in the assay with SK-MEL-28 melanoma.

For `COc1cc(Cc2cc(-c3ccccc3)n[nH]c2=O)cc(OC)c1OC`, the growth with HCT-15 colon was 34.5%; in the assay with HT29 colon it was 18.3%; in the assay with SNB-75 CNS, 55.5%; with SNB-19 CNS, 62.9%; with U251 CNS, 48.7%; with PC-3 prostate, 61.9%. Besides, the growth is 50.4% with SK-MEL-5 melanoma, 43.3% in the assay on UACC-62 melanoma, 45.5% in the assay on LOX IMVI melanoma and 70% in the assay on SK-MEL-28 melanoma.
